About 300 (9.4%) of roughly 3,200 compounds showed activity. Only a selection was taken, and actives are over-represented in it overall.
Test system: A673/TR/shEF
Assay: cell viability (LOESS-normalised, relative to median of negative controls) (log2 ratio); higher = more viable cells (less compound effect), active = hit call of the paper (over 3 MAD below the median)
Conditions: treatment time: 72 h
Outline: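 Viability of A673/TR/shEF Ewing sarcoma cells was determined by CellTiter-Glo luminescence. The cells, at 1,500 per well in 384-well plates, were grown with or without doxycycline from 24 h before compound addition to switch on EWS-FLI1 shRNA knockdown, then exposed for three days to library compounds at two or more concentrations or to DMSO controls. Signals were LOESS-corrected plate by plate, normalised to the negative-control median and log2-transformed.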

[1] = 0.25 µM, library screen: screen1, EWS-FLI1 expression: high (no doxycycline)
[2] = 0.25 µM, library screen: screen1, EWS-FLI1 expression: low (doxycycline-induced shRNA knockdown)
[3] = 2.5 µM, library screen: screen1, EWS-FLI1 expression: high (no doxycycline)
[4] = 2.5 µM, library screen: screen1, EWS-FLI1 expression: low (doxycycline-induced shRNA knockdown)
[5] = 0.103 µM, library screen: screen3, EWS-FLI1 expression: high (no doxycycline)
[6] = 0.103 µM, library screen: screen3, EWS-FLI1 expression: low (doxycycline-induced shRNA knockdown)
[7] = 0.25 µM, library screen: screen2, EWS-FLI1 expression: high (no doxycycline)
[8] = 0.25 µM, library screen: screen2, EWS-FLI1 expression: low (doxycycline-induced shRNA knockdown)
[9] = 0.308 µM, library screen: screen3, EWS-FLI1 expression: high (no doxycycline)
[10] = 0.308 µM, library screen: screen3, EWS-FLI1 expression: low (doxycycline-induced shRNA knockdown)
[11] = 0.926 µM, library screen: screen3, EWS-FLI1 expression: high (no doxycycline)
[12] = 0.926 µM, library screen: screen3, EWS-FLI1 expression: low (doxycycline-induced shRNA knockdown)
[13] = 2.5 µM, library screen: screen2, EWS-FLI1 expression: high (no doxycycline)
[14] = 2.5 µM, library screen: screen2, EWS-FLI1 expression: low (doxycycline-induced shRNA knockdown)
[15] = 2.8 µM, library screen: screen3, EWS-FLI1 expression: high (no doxycycline)
[16] = 2.8 µM, library screen: screen3, EWS-FLI1 expression: low (doxycycline-induced shRNA knockdown)
[17] = 8.3 µM, library screen: screen3, EWS-FLI1 expression: high (no doxycycline)
[18] = 8.3 µM, library screen: screen3, EWS-FLI1 expression: low (doxycycline-induced shRNA knockdown)
[19] = 25 µM, library screen: screen3, EWS-FLI1 expression: high (no doxycycline)
[20] = 25 µM, library screen: screen3, EWS-FLI1 expression: low (doxycycline-induced shRNA knockdown)

Measured: cell viability (log2)

O=C(O)[C@@H]1C2CC3c4[nH]c5ccccc5c4CCN3CC2CC[C@@H]1O (some centres not stated)
inactive: [1] 0.0321 | [2] 0.0471 | [3] 0.097 | [4] 0.142

NC(=O)c1ncn([C@@H]2O[C@H](CO)[C@@H](O)[C@H]2O)n1
inactive: [5] 0.0479 | [6] -0.00301 | [1] 0.0242 | [2] -0.0375 | [7] 0.0942 | [8] 0.138 | [9] 0.00539 | [10] 0.013 | [11] 0.012 | [12] 0.0638 | [3] 0.0898 | [4] -0.0568 | [13] 0.148 | [14] 0.053 | [15] -0.0142 | [16] -0.0276 | [17] 0.0371 | [18] 0.0291 | [19] 0.13 | [20] 0.0392

NC(=O)c1ncn([C@@H]2O[C@H](CO)[C@@H](O)[C@H]2O)c1N
inactive: [5] 0.135 | [6] 0.0617 | [9] 0.0707 | [10] 0.0876 | [11] 0.088 | [12] 0.0588 | [15] 0.1 | [16] 0.0775 | [17] 0.0463 | [18] 0.126 | [19] 0.13 | [20] 0.087

Nc1ccn([C@H]2CC[C@@H](CO)O2)c(=O)n1
inactive: [5] 0.122 | [6] 0.0536 | [7] 0.188 | [8] 0.111 | [9] 0.116 | [10] 0.0808 | [11] 0.123 | [12] 0.139 | [13] 0.0418 | [14] 0.107 | [15] 0.148 | [16] 0.0816 | [17] 0.0629 | [18] 0.0663 | [19] 0.132 | [20] 0.176

Nc1ccn([C@@H]2O[C@H](CO)[C@@H](O)[C@@H]2O)c(=O)n1
active: [5] -0.206 | [7] -0.179 | [11] -0.377 | [3] -0.85 | [13] -1.17 | [15] -0.966 | [17] -1.5 | [18] -0.184 | [19] -2.24 | [20] -0.544
inactive: [6] -0.0158 | [1] 0.0194 | [2] 0.174 | [8] 0.162 | [9] -0.0966 | [10] 0.00929 | [12] -0.00593 | [4] 0.0115 | [14] -0.0511 | [16] -0.023

Nc1ncn([C@@H]2O[C@H](CO)[C@@H](O)[C@H]2O)c(=O)n1
active: 25 µM, library screen: screen2, EWS-FLI1 expression: high (no doxycycline) -0.117
inactive: 0.025 µM, library screen: screen2, EWS-FLI1 expression: high (no doxycycline) 0.00187 | 0.025 µM, library screen: screen2, EWS-FLI1 expression: low (doxycycline-induced shRNA knockdown) 0.0749 | [1] 0.0677 | [2] 0.0883 | [7] 0.0549 | [8] 0.0892 | [3] 0.046 | [4] 0.161 | [13] 0.0659 | [14] 0.0803 | 25 µM, library screen: screen2, EWS-FLI1 expression: low (doxycycline-induced shRNA knockdown) -0.00278

Nc1ccn([C@@H]2O[C@H](CO)[C@@H](O)[C@H]2O)c(=O)n1
inactive: [1] 0.138 | [2] 0.019 | [3] 0.237 | [4] 0.0416

C[N+](C)(C)CCOP(=O)([O-])OP(=O)(O)OC[C@H]1O[C@@H](n2ccc(N)nc2=O)[C@H](O)[C@@H]1O
inactive: [7] 0.0983 | [8] 0.0319 | [13] 0.095 | [14] 0.0926

Nc1ccn([C@@H]2CS[C@H](CO)O2)c(=O)n1
inactive: [5] 0.125 | [6] 0.0191 | [9] 0.0768 | [10] 0.0559 | [11] 0.0245 | [12] 0.0926 | [15] 0.132 | [16] 0.0391 | [17] 0.0536 | [18] 0.0703 | [19] 0.101 | [20] 0.0951

N=c1ccn2c(n1)O[C@H]1[C@H](O)[C@@H](CO)O[C@H]12
inactive: [2] 0.0178 | [8] 0.0732 | [14] 0.0215
active: [1] -0.254 | [7] -0.122 | [3] -1.03 | [4] -0.19 | [13] -0.641

— the supplement of paper PMC6089552
